Experimental data from PubChem BioAssay.
For some of these results: Measured potencies and affinities stand elsewhere. Activity calls are given as the source filed them.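 The calls were made as follows, unless noted: active = calcium signal rise above buffer-control mean plus 5 SD in both duplicates, and also a hit in the primary screen; inactive = the rest.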

Key:
[1] = test system: TRPC4 beta (transient receptor potential cation channel C4), mouse; assay: TRPC4 cation channel opening, retest – cell-based, Fluo4 calcium, HEK293 TRPC4beta/mu-opioid, duplicates, 10 µM, confirmation (AID 2426;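 active = fluorescence ratio normalized to control raised more than 50% in primary screen plus both repeat runs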); settings: Fluo4 calcium fluorescence, at 10 µM; active compounds read high
[2] = test system: transient receptor potential cation channel C4 beta (TRPC4), mouse; assay: TRPC4 cation channel opening, second retest – cell-based, second round, Fluo4, HEK293 TRPC4beta/mu-opioid, 1 µM, confirmation (AID 2461;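 active = primary screen active and over 50% activation in each of two duplicate runs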); settings: Fluo4 calcium fluorescence, at 1 µM; active compounds read high
[3] = test system: TRPC4 (transient receptor potential cation channel C4 beta), mouse; assay: potentiation of DAMGO EC20 TRPC4 response – cell-based, second round, Fluo-4, HEK293 TRPC4beta/mu-opioid, 1 µM, confirmation (AID 2554;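 active = primary screen hit whose fluorescence ratio, in both repeats, exceeds the weak agonist control mean by 3 SD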); settings: DAMGO EC20, Fluo-4 calcium flux, at 1 µM; active compounds read high
[4] = test system: TRPC4 beta (transient receptor potential cation channel C4), mouse; assay: potentiation of DAMGO EC20 TRPC4 response – cell-based, Fluo-4, HEK293 TRPC4beta/mu-opioid, confirmation (AID 2555;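 active = primary screen hit whose calcium fluorescence ratio, in both repeats, exceeds the weak agonist control mean by 3 SD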); settings: DAMGO EC20, Fluo-4 calcium flux, at 10 µM; active compounds read high
[5] = target: Short transient receptor potential channel 4 (Mus musculus) (UniProt Q9QUQ5); assay: blockers of DAMGO-evoked TRPC4 calcium flux – cell-based, Fluo4, HEK293 TRPC4beta/mu-opioid, confirmation (AID 2636;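 active = calcium signal cut by more than 3 SD below the full-agonist control yet still positive, in both repeats and the earlier primary screen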); settings: at 10 µM; active compounds read high
Short transient receptor potential channel 4 (Mus musculus), sequence (Q9QUQ5 whole entry, looked up): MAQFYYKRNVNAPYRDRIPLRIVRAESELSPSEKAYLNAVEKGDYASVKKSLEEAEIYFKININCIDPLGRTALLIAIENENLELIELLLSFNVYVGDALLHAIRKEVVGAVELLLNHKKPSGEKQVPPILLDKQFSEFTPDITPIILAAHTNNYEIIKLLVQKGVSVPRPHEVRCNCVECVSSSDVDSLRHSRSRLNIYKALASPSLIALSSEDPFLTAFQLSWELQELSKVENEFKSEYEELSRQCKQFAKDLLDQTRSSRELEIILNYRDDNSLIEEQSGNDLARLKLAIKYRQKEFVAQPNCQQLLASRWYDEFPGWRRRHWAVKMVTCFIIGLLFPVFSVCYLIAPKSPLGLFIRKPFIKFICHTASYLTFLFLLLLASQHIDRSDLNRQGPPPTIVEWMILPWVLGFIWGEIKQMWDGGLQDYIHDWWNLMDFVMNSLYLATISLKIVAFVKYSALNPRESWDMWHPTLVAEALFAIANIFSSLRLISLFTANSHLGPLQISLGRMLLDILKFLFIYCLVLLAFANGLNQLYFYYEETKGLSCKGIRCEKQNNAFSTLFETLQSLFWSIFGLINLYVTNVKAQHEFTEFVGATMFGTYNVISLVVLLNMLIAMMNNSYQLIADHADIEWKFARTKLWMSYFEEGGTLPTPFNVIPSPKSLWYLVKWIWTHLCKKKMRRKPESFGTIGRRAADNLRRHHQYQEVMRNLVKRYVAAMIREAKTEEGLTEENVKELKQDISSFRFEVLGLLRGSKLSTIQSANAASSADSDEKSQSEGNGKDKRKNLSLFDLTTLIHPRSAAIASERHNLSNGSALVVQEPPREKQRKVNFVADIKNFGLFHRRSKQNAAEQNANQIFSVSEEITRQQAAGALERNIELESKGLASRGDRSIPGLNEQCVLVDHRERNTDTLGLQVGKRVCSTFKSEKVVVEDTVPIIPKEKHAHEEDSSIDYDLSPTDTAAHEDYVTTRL

[6] = target: Short transient receptor potential channel 4 (Mus musculus) (UniProt Q9QUQ5); assay: blockers of DAMGO-evoked TRPC4 calcium flux – cell-based, second round, Fluo4, HEK293 TRPC4beta/mu-opioid, 1 µM, confirmation (AID 2637;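 active = calcium signal ratio cut to more than 3 SD under the fully stimulated control mean yet still positive, in both repeats and the primary screen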;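 as to inhibition: percent of integrated ratio relative to wells lacking test compound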); settings: at 1 µM; active compounds read high
[7] = target: Short transient receptor potential channel 4 (Mus musculus) (UniProt Q9QUQ5); assay: calcium entry via TRPC4 opening agents – cell-based, HEK293 TRPC4/mu-opioid, Fluo-4 calcium, dose response (AID 434937;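 active = primary screen activator hit with a dose response curve and TRPC4 channel activation at any tested dose; inactive = no activation, no dose response, or not a primary hit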)
[8] = target: Short transient receptor potential channel 4 (Mus musculus) (UniProt Q9QUQ5); assay: potentiation of DAMGO-evoked TRPC4 calcium signal – cell-based, HEK293 TRPC4/mu-opioid, Fluo-4 calcium, EC20 DAMGO, dose response (AID 434941;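 active = earlier screen potentiator hit that boosts the TRPC4 ion channel at some dose, with a dose response; inactive = no potentiation, no dose response, or not a prior hit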;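 also: calcium entry triggered by an EC20 dose of DAMGO at the co-expressed mu-opioid receptor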)
[9] = target: Short transient receptor potential channel 4 (Mus musculus) (UniProt Q9QUQ5); assay: block of DAMGO-driven TRPC4 calcium entry – cell-based, HEK293 TRPC4/mu-opioid, Fluo-4 calcium, dose response (AID 434942;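 active = primary screen inhibitor hit that blocks the TRPC4 channel at some tested dose, yielding a dose curve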)
[10] = target: Short transient receptor potential channel 6 (Mus musculus) (UniProt Q61143); assay: TRPC6 blockade by TRPC4 inhibitor hits – cell-based, HEK293, membrane potential dye, duplicate, selectivity assay for TRPC4 inhibitor project, confirmation (AID 434948;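 active = active in primary screen and both duplicates, each dropping signal beyond three positive-control SD with fluorescence still positive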); settings: HEK293 TRPC6, membrane potential dye fluorescence, at 10 µM, stimulated with maximal-effect acetylcholine; active compounds read high
Short transient receptor potential channel 6 (Mus musculus), sequence (Q61143 whole entry, looked up): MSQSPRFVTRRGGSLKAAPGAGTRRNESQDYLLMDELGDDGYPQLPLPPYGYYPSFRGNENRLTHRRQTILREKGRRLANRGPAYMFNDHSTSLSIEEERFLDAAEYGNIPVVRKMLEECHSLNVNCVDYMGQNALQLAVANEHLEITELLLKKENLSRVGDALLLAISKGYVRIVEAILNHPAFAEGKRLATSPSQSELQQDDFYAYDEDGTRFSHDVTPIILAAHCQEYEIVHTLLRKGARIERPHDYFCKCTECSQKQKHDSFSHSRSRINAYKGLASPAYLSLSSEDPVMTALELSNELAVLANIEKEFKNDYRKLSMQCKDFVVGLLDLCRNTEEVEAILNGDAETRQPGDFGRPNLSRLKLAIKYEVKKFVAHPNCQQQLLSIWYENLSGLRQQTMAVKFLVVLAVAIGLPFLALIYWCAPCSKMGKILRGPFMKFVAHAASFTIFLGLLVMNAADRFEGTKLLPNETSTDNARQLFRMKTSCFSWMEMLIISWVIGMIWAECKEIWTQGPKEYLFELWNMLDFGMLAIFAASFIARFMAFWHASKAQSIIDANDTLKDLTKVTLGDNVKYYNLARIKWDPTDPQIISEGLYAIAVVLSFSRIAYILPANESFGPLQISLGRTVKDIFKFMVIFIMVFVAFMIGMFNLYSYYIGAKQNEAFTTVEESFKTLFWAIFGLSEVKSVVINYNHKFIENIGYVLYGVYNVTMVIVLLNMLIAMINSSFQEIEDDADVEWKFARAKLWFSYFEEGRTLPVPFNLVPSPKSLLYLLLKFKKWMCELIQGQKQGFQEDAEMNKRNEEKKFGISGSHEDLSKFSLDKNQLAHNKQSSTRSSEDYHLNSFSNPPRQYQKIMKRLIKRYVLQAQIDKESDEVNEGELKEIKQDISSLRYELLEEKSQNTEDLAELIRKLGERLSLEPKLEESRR

[11] = target: Short transient receptor potential channel 6 (Mus musculus) (UniProt Q61143); assay: TRPC6 opening by TRPC4 activator hits – cell-based, HEK293, membrane potential dye, duplicate, selectivity assay for TRPC4 activator project, confirmation (AID 434950;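 active = membrane potential signal rise above negative control mean plus 3 SD in both duplicates, also active in the earlier TRPC4 screen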); settings: HEK293 TRPC6, membrane potential fluorescence, at 10 µM; activation: active compounds read high; outcome: activation
[12] = target: Short transient receptor potential channel 6 (Mus musculus) (UniProt Q61143); assay: positive modulators of mouse TRPC6 channel – HEK293 cells, membrane potential dye, duplicate, selectivity assay for TRPC4 potentiator project, confirmation (AID 434952;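 active = compound raising the membrane signal above positive-control mean plus 3 SD in both repeats, and a primary screen hit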); settings: HEK293 TRPC6, membrane potential dye fluorescence, at 10 µM, maximal acetylcholine added after compound; active compounds read high
[13] = target: Short transient receptor potential channel 4 (Mus musculus) (UniProt Q9QUQ5); assay: calcium flux activators in TRPC4/5HT1a cells, counter-screen for TRPC4 activator project, cell-based, second counter screen, HEK293 TRPC4/5HT1a, Fluo-4 (AID 434977); settings: Fluo-4 calcium flux, at 10 µM; active compounds read high
[14] = serotonin-gated TRPC4 signal block – cell-based, second counter screen, HEK293 TRPC4/5HT1a, Fluo-4, counter-screen for TRPC4 inhibitor project, confirmation (AID 434978;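 active = primary screen active whose calcium signal fell more than 3 SD beyond the full-serotonin control mean in both duplicate plates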;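 as to outcome: serotonin given first at submaximal then at maximal dose after compound preincubation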); settings: Fluo-4 calcium flux, at 10 µM, serotonin added to trigger calcium flux; active compounds read high
[15] = test system: TRPC4 (mouse), co-expressed with 5HT1a in HEK293; assay: enhancement of serotonin-evoked TRPC4 response – cell-based, second counter screen, HEK293 TRPC4/5HT1a, Fluo-4, counter-screen for TRPC4 potentiator project, confirmation (AID 434979;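 active = signal rise over 3 SD above mean of control wells given weak agonist, in both repeats and first screen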); settings: Fluo-4 calcium flux, at 10 µM, serotonin added at its EC20 dose; active compounds read high
[16] = nonspecific calcium rise without TRPC4 – cell-based, HEK293 mu-opioid receptor line, counter-screen for TRPC4 activator project, confirmation (AID 449723;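 active = hit in primary screen, with calcium signal over 5 SD above buffer well mean in both duplicates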;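 also: counter screen cells carry the mu-opioid receptor alone and lack TRPC4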); settings: HEK293 mu-opioid cells, Fluo-4 calcium fluorescence, at 10 µM; active compounds read high
[17] = nonspecific potentiation of DAMGO calcium response – cell-based, HEK293 mu-opioid receptor line, counter-screen for TRPC4 allosteric potentiator project, confirmation (AID 449724;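 active = calcium signal rise more than 3 SD above the low-dose agonist control mean, in both duplicate plates and the primary screen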); settings: HEK293 mu-opioid receptor cells, Fluo-4 calcium flux, at 10 µM, compound added before EC20 DAMGO stimulus; active compounds read high

CC(=O)N1N=C(c2c(-c3ccccc3)c3cc(C)ccc3[nH]c2=O)CC1c1ccco1 (centres undefined)
inactive: outcome [1] | outcome [2] | outcome [3] | outcome [5] | outcome [6] | outcome [7] | outcome [8] | outcome [9] | outcome [10] | outcome [11] | outcome [13] | outcome [14] | outcome [16] | outcome [17]
active: potentiation [4] 10% | potentiation, percent of control [12] 186% | potentiation [15] 15.5%

CCCn1nc(C(=O)NC2CCCc3ccccc32)c2ccccc2c1=O (centres undefined)
inactive: outcome [1] | outcome [2] | outcome [3] | outcome [5] | outcome [6] | outcome [7] | outcome [8] | outcome [9] | outcome [10] | outcome [11] | outcome [12] | outcome [13] | outcome [14] | outcome [16] | outcome [17]
active: potentiation [4] 22% | potentiation [15] 19.5%

N#Cc1ccc(OCC(O)CN2CCN(c3ncc(C(F)(F)F)cc3Cl)CC2)cc1 (centres undefined)
inactive: outcome [1] | outcome [2] | outcome [4] | outcome [5] | outcome [6] | outcome [7] | outcome [8] | outcome [9] | outcome [10] | outcome [11] | outcome [12] | outcome [13] | outcome [14] | outcome [16] | outcome [17]
active: potentiation [3] 8% | potentiation [15] 12.6%

COC(=O)c1ccc(NC(=O)CCN2CCN(Cc3ccccc3)CC2)cc1
inactive: outcome [1] | outcome [2] | outcome [4] | outcome [5] | outcome [6] | outcome [7] | outcome [8] | outcome [9] | outcome [10] | outcome [11] | outcome [12] | outcome [13] | outcome [14] | outcome [16] | outcome [17]
active: potentiation [3] 25% | potentiation [15] 12.9%

Cc1cc(C)c(C(=O)c2ccc(C(=O)N3CCCCC3)cc2)c(C)c1
inactive: outcome [1] | outcome [2] | outcome [3] | outcome [4] | outcome [5] | outcome [6] | outcome [7] | outcome [8] | outcome [9] | outcome [10] | outcome [11] | outcome [12] | outcome [13] | outcome [14] | outcome [15] | outcome [16] | outcome [17]

CC(C)c1ccc2c(c1)C1Cc3ccccc3C1N2 (centres undefined)
inactive: outcome [1] | outcome [2] | outcome [3] | outcome [4] | outcome [5] | outcome [6] | outcome [7] | outcome [8] | outcome [9] | outcome [10] | outcome [11] | outcome [12] | outcome [13] | outcome [14] | outcome [15] | outcome [16] | outcome [17]

CCOc1ccc(S(=O)(=O)N2CCN(C(=S)NC3CC3)CC2)cc1
active: potentiation [4] 9% | potentiation [15] 30.7%
inactive: outcome [1] | outcome [2] | outcome [3] | outcome [5] | outcome [6] | outcome [7] | outcome [8] | outcome [9] | outcome [10] | outcome [11] | outcome [12] | outcome [13] | outcome [14] | outcome [16] | outcome [17]

CC(C)CCn1c(N2CCN(c3cccc(Cl)c3)CC2)nc2c1c(=O)[nH]c(=O)n2C
inactive: outcome [1] | outcome [2] | outcome [3] | outcome [4] | outcome [5] | outcome [6] | outcome [7] | outcome [8] | outcome [9] | outcome [10] | outcome [11] | outcome [12] | outcome [13] | outcome [14] | outcome [15] | outcome [16] | outcome [17]

CN(C)CCCSc1nc(-c2ccccc2)nc2c1CCC2
inactive: outcome [1] | outcome [2] | outcome [4] | outcome [5] | outcome [6] | outcome [7] | outcome [8] | outcome [9] | outcome [10] | outcome [11] | outcome [12] | outcome [13] | outcome [14] | outcome [15] | outcome [16] | outcome [17]
active: potentiation [3] 8%

O=C(Nc1nc2c(s1)CN(Cc1ccccc1)CC2)c1c(F)cccc1F
active: potentiation [4] 10% | potentiation [15] 14%
inactive: outcome [1] | outcome [2] | outcome [3] | outcome [5] | outcome [6] | outcome [7] | outcome [8] | outcome [9] | outcome [10] | outcome [11] | outcome [12] | outcome [13] | outcome [14] | outcome [16] | outcome [17]

COc1cc(CN2CCC(CO)(CCOc3ccccc3)CC2)cc(OC)c1
inactive: outcome [1] | outcome [2] | outcome [3] | outcome [4] | outcome [6] | outcome [7] | outcome [8] | outcome [9] | outcome [10] | outcome [11] | outcome [12] | outcome [13] | outcome [15] | outcome [16] | outcome [17]
active: inhibition [5] 87% | inhibition [14] 43.6%

O=[N+]([O-])c1ccccc1CN1CCN(S(=O)(=O)c2ccccc2)CC1
inactive: outcome [1] | outcome [2] | outcome [3] | outcome [5] | outcome [6] | outcome [7] | outcome [8] | outcome [9] | outcome [10] | outcome [11] | outcome [12] | outcome [13] | outcome [14] | outcome [15] | outcome [16] | outcome [17]
active: potentiation [4] 11%

COc1cc(NC(=O)C(C)Oc2ccccc2)cc(OC)c1 (centres undefined)
inactive: outcome [1] | outcome [2] | outcome [3] | outcome [4] | outcome [5] | outcome [6] | outcome [7] | outcome [8] | outcome [9] | outcome [10] | outcome [11] | outcome [12] | outcome [13] | outcome [14] | outcome [15] | outcome [16] | outcome [17]

CCOc1ccc(CCNC(=O)c2ccc3c(=O)[nH]c4c(C(=O)NC(C)C)sc(=S)n4c3c2)cc1
inactive: outcome [1] | outcome [2] | outcome [5] | outcome [6] | outcome [7] | outcome [8] | outcome [9] | outcome [10] | outcome [11] | outcome [12] | outcome [13] | outcome [14] | outcome [16] | outcome [17]
active: potentiation [3] 9% | potentiation [4] 11% | potentiation [15] 7.91%

CCOC(=O)Cc1csc(NC(=O)NC2(C(F)(F)F)Oc3cc(Cl)c(Cl)cc3O2)n1
inactive: outcome [1] | outcome [2] | outcome [3] | outcome [4] | outcome [7] | outcome [8] | outcome [9] | outcome [10] | outcome [11] | outcome [12] | outcome [13] | outcome [15] | outcome [16] | outcome [17]
active: inhibition [5] 47% | inhibition [6] 41% | inhibition [14] 39.5%

COc1ccc(S(=O)(=O)N2CCCCCC2)cc1C(=O)N(C)Cc1ccc(Cl)cc1Cl
inactive: outcome [1] | outcome [2] | outcome [3] | outcome [5] | outcome [6] | outcome [7] | outcome [8] | outcome [9] | outcome [10] | outcome [11] | outcome [12] | outcome [13] | outcome [14] | outcome [16]
active: potentiation [4] 46% | potentiation [15] 14.4% | activation [17] 2180%

O=C(Cn1nc(-c2ccccc2)ccc1=O)NCCN1CCN(Cc2ccccc2)CC1
active: potentiation [15] 13%
inactive: outcome [1] | outcome [2] | outcome [3] | outcome [4] | outcome [5] | outcome [6] | outcome [7] | outcome [8] | outcome [9] | outcome [10] | outcome [11] | outcome [12] | outcome [13] | outcome [14] | outcome [16] | outcome [17]
